Experimental findings from PubChem BioAssay (EPA / NIEHS) are described below.

The source made the active and inactive calls. Rule for the calls: active = hit-call score of the fitted dose curve at least 0.9, where 1 is the maximum; inactive = score below 0.9.

The assay is described as follows: CCTE_Shafer_MEA_dev_per_burst_spike_percent: CCTE's Neural Network Formation Assay for Percent of Spikes in a Burst, Shafer Lab (AID 2284032). The protocol: CCTE_Shafer_MEA_dev assay is conducted using Axion Biosystems 48 well microelectrode array (MEA) plates and Maestro recording system. Each well of the MEA plate contains a grid of 16 microelectrodes embedded in the culture surface. Electrically active cells, such as neurons, can be cultured over the electrodes, and electrical activity in these cells can be recorded extracellularly. The spontaneous firing of neurons is captured from each electrode on a microsecond timescale providing both temporally and spatially precise data. […] The CCTE_Shafer_MEA_dev assay uses primary cultures of rat cortical neurons. Recordings are made on days post-plating 5, 7, 9 and 12. As these cultures mature over time, neural networks develop functional activity and form cohesive networks in which electrical activity can be highly coordinated. CCTE_Shafer_MEA_dev_per_burst_spike_percent is 1 of 19 assay components of the CCTE_Shafer_MEA_dev assay. It measures the percentage of spikes (action potential firings) in a single-electrode burst (temporally-clustered group of spikes) as the total number spikes in bursts divided by the total number of spikes during a recording in a microelectrode array (MEA) using Axion Biosystems Maestro 768 channel amplifier with the AxIS adaptive spike detector. The percent of spikes in bursts is averaged across the actively bursting electrodes to report a well-mean value. To collapse across multiple recordings made on days post-plating 5, 7, 9 and 12, the trapezoidal area-under-the-curve of the component is calculated.Data from the assay component CCTE_Shafer_MEA_dev_per_burst_spike_percent was analyzed into 1 assay endpoint. This assay endpoint, CCTE_Shafer_MEA_dev_per_burst_spike_percent, was analyzed in the negative analysis fitting direction relative to DMSO as the negative control and baseline of activity. Using a type of functional reporter, gain or loss-of-signal activity can be used to understand electrical activity.
On the day prior to culture, each well was coated thoroughly with 150 uL of 0.05% polyethyleneimine (PEI, Sigma Cat P3143) in 50 mM HEPES (Sigma Cat H7523) at a pH of 8. The plate was incubated at 37C for one hour. PEI was rinsed out with 500 uL of sterile water three times. Plates were stored at 4C until the day of culture. This culture was plated at a seeding density of 1.5 x 10^5 cells/well on a 48-well MEA plate, prepared as described above. Cells were administered via a 25 uL media/laminin ([…]; Sigma Cat L2020-1MG) drop directly onto the microelectrode array, as adding the cells with the laminin results in better attachment than pre-coating with laminin. After 2 hours, an additional 475 uL of cortical media was added and the cells returned to the incubator. Exposure starts at day 0 of plating and is continued over twelve days of network development until the experiment is terminated. Cells are fed with fresh medium on DIV 5 and 9, following the recordings on those days. The entire volume of media in the well is exchanged and any vehicle or compound treatment is renewed. Complete details are found in OP-NHEERL/ISTD/SBB/TJS/2015-03-r0 (available on request, email shafer.tim@epa.gov). Measurement of the electrical activity is non-invasive, and recordings can be made from the same plate over multiple different days of the culture. In cortical neurons, this allows for the measurement of extracellular action potentials over the period during which networks form in the MEA plate.
For the compound `O=S(=O)(OCC(F)F)C(F)(F)F`, the result was inactive.

Take `FC(F)(F)C(F)(F)CNCC(F)(F)C(F)(F)F`: the result was inactive.

Take `OC[C@@H](O)[C@@H](O)[C@H](O)[C@@H](O)CO`: the compound was classed as inactive.

As usually defined, the AC50 is the midpoint of the concentration-response curve, whichever way the signal moves. On to `FC(F)(F)C(F)(F)C(F)(F)C(F)(F)C(F)(F)CCI`, for which the AC50 was 22.2 µM (active).

As to `O=C(O)C(F)(F)C(F)(F)C(F)(F)F`, the compound was classed as inactive.

Regarding `O=C(O)C(F)(F)C(F)(F)C(F)(F)C(F)(F)C(F)(F)C(F)(F)C(F)(F)C(F)(F)Cl`, the compound was classed as inactive.

For the compound `Cc1ccc(S(=O)(=O)OCC(F)(F)C(F)(F)C(F)(F)C(F)(F)C(F)(F)C(F)F)cc1`, the compound was classed as inactive.

In the case of `C=CC(=O)OCC(F)(F)C(F)(F)C(F)(F)C(F)(F)COC(=O)C=C`, the AC50 was 4.76 µM (active).

Take `OCC(F)(F)C(F)(F)C(F)(F)C(F)F`: the call was inactive.

`O=S(=O)(OCCOC(F)(F)F)C(F)(F)F`: the result was inactive.

For the compound `OCC(F)(F)C(F)(F)C(F)(F)C(F)(F)C(F)(F)C(F)F`, the result was inactive.

As to `FC(F)(F)C(F)(F)C(F)(F)C(F)(F)C(F)(F)C(F)(F)CC1CO1` (stereo not drawn), the result was inactive.

Take `OCC(F)(F)C(F)(F)C(F)(F)F`: the result was inactive.

Take `CC(C)(C)C(=O)CC(=O)C(F)(F)C(F)(F)C(F)(F)F`: the AC50 is 23.5 µM (active).

As for `O=C(O)C(F)(F)C(F)(F)C(F)F`, the result was inactive.

For the compound `O=P(O)(O)OCCC(F)(F)C(F)(F)C(F)(F)C(F)(F)C(F)(F)C(F)(F)F`, the compound was called inactive.

As to `COC(=O)CCC(F)(F)C(F)(F)C(F)(F)C(F)(F)F`, the outcome was inactive.

Turning to `OCCCC(F)(F)C(F)(F)C(F)(F)F`, the compound was called inactive.

As to `N=C(N)C(F)(F)C(F)(F)C(F)(F)C(F)(F)C(F)(F)C(F)(F)C(F)(F)F`, the result was inactive.

`O=C(O)C=C(C(F)(F)F)C(F)(F)F`: the compound was classed as inactive.

In the case of `O=C(O)C(F)(F)C(F)(F)C(F)(F)C(F)(F)C(F)(F)C(F)(F)C(F)(F)C(F)(F)C(F)(F)C(F)F`, the call was inactive.

Consider `CC(CCl)OP(=O)(OC(C)CCl)OC(C)CCl` (stereo not drawn), for which the result was inactive.

As to `NC(=O)C(F)(F)C(F)(F)C(F)(F)C(F)(F)F`, the call was inactive.
